Most compounds without a hit are left out; they make up all but 4.7% or so of the library.
TRHR agonist = activates the human TRH receptor; P34981; activation, % at 2 µM; 360,000 tested, 0.18% active; AID 493084; TRHR cells, calcium flux fluo-8, FDSS agonist mode; further: 0% is about no effect
Target sequence (P34981 whole entry, looked up): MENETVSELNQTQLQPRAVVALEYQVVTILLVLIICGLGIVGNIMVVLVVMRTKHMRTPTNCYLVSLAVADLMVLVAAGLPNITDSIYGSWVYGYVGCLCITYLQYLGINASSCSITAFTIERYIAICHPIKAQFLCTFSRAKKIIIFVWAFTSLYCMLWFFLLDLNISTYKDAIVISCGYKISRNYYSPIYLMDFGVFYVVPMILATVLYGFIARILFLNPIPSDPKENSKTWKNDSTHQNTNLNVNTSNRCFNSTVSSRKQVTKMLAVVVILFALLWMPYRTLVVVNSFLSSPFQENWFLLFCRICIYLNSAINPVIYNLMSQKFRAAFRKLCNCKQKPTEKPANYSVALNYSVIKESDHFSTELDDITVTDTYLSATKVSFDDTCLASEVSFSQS
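TRHR-expressing cells, plated overnight in medium with 10% serum, were loaded with fluo-8 calcium dye at room temperature. After a 10 s baseline, library compound was pin-added and calcium release was recorded kinetically (ex 480/em 530) as agonist response.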
D1 PAM = human D1 dopamine receptor positive modulation. P21728. HEK293 TREx D1 cells, calcium flux, dopamine EC20 potentiation. potentiation, % at 10 µM. 360,000 tested, 0.036% active. AID 504651; in the data active means potentiation above about 30%; further: 0% is about no effect
D1 antag = antagonists of human D1 dopamine receptor; P21728; HEK293 TREx D1 cells, calcium flux, dopamine EC80; hits give low values; activity change, negative = inhibition, % at 10 µM; 360,000 tested, 3.2% active; in the data active means activity change below about -30%; further: on the % scale 0 is the no-effect control and ±100 the full control effect
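Antagonism measured as reduced calcium response to an EC80 dopamine addition following 180 s compound pre-read; cells were inducible HEK293 Trex D1 plated overnight at 30 C, read kinetically at 1 cycle/sec.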
TRHR PAM = allosteric enhancers of human TRH receptor; P34981; TRHR cells, fluo-8 calcium fluorescence, EC20 TRH enhancement; enhancement, % at 2 µM; 360,000 tested, 0.66% active; AID 493056; in the data active means enhancement above about 30%; further: 0% is about no effect
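TRHR-expressing cells loaded with fluo-8 calcium dye were read kinetically (ex 480/em 530) during compound addition, then stimulated with an EC20 of TRH (10 nM final). Enhancement of the Gq-mediated intracellular calcium response was scored.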
D1 ag = human D1 receptor agonism; HEK293 T-REx D1 cells, calcium flux, agonist mode; activation, % at 2 µM; 360,000 tested, 1% active; P21728; further: 0% is about no effect
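Inducible HEK293 T-REx D1 cells, force-coupled to calcium signalling, were plated at 4000 cells/well with tetracycline and held overnight at 30 C. After no-wash calcium dye loading, compound-evoked calcium rise over 180 s flagged agonists.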
The depositor's hits bear a star; . = not tested or not shown; ! = not confirmed by another sample. Unless noted, no stated cut-off is given here; in the data, active means activation above about 30%; inactive means the rest.

SMILES	TRHR agonist	D1 PAM	D1 antag	TRHR PAM	D1 ag
Cc1cc(C(=O)NCc2ccccc2Cl)c2c(C)nn(-c3cccc(F)c3)c2n1	0.6	0.2	-7.4	-3.3	5.5
Cc1ccccc1NC(=O)c1cc(N)ccc1N1CCCCC1	2.7	-15.3	-54.7*	-17.6	-1.6
Cc1ccc(S(=O)(=O)Nc2nc3ccccc3nc2Nc2cccc(S(=O)(=O)N3CCCC3)c2)cc1	5.3	-8.0	-39.4*	-11.1	7.1
CC(C)(C)c1ccc(C(=O)CCC(=O)OCC(=O)NCCc2ccc(S(N)(=O)=O)cc2)cc1	0.2	-3.9	-34.2*	4.3	4.7
CC1CCCCN1C(=O)c1ccc(CS(=O)(=O)Cc2ccccc2)cc1 (stereo not drawn)	0.5	-5.9	-7.3	0.7	9.2
N#C/C(=C/c1cc[nH]c1)C(N)=S	-0.1	-5.3	-1.0	32.7*	2.2
COc1ccc(CC(=O)NC(=S)Nc2ccc(S(N)(=O)=O)cc2)cc1	1.7	-9.4	9.6	0.5	34.3*
CSCCC(NC(=O)c1ccco1)C(=O)OC(C)C(=O)NC(=O)NC1CCCCC1 (stereo not drawn)	52.2*	-3.9	3.3	-2.0	0.5
CCSc1nc2ccccc2c(OCc2cc(C(=O)OC)ccc2OC)c1C(=O)OC	5.4	1.4	-62.1*	7.0	39.8*
COc1cccc(CNC(=O)CCNS(=O)(=O)c2cccc3nsnc23)c1	-0.5	-1.2	-73.3*!	-9.2	0.5
O=C1/C(=C/C=C/c2ccco2)SC(=S)N1c1ccc(O)cc1	1.4	-3.6	7.8	15.2	5.7
O=C(COc1ccc(Cl)cc1)NCCc1csc(-c2cccc(F)c2)n1	-0.1	-4.0	10.4	-6.6	3.5
COc1ccc(CCNC(=O)Cc2ccc([N+](=O)[O-])cc2)cc1OC	-0.1	-2.1	12.3	13.7	1.6
COc1cc([C@@H]2C[C@H]3CN(c4ccccc4)C(=O)[C@]34CCCN24)cc(OC)c1OC	1.5	-1.1	-40.8*	6.0	0.2
CC(=O)Nc1cccc2c1C(=O)N(c1cccc(OC(C)=O)c1)C2=O	-0.3	-4.6	23.3	-0.3	11.4
Cc1nnc2sc(SCc3ccccc3)nn2c1=O	0.1	-6.5	6.7	33.6*	-1.5
CCOc1ncccc1C(=O)OCC(=O)Nc1ccc(S(=O)(=O)N2CCCC2)cc1	-0.2	-3.8	-56.2*	-3.2	4.3
O=C(O)c1c(Cl)c(Cl)c(Cl)c(Cl)c1C(=O)N1CCOCC1	0.9	-2.6	-35.5*	-0.2	4.1
CCCCCCc1cc2cc(-c3nnc(-c4ccc(C)cc4)o3)c(=O)oc2cc1O	-1.2	3.9	23.2	0.6	221.3*
Cc1ccc(C(=O)N/C(=C\c2cccs2)C(=O)NC2CCCCC2)cc1	0.8	-0.8	4.7	39.9*	1.7
COc1ccc(S(=O)(=O)c2nnn(-c3ccc(C)c(Cl)c3)c2C)cc1	3.1	-4.5	-20.8	-1.9	30.7*
CC(C)(C)OC(=O)NC1CNNC1=O (stereo not drawn)	-0.3	0.0	-13.3	-2.0	1.7
CCCCNC(=O)CN1C(=O)CSc2ccc(S(=O)(=O)N3CCC(C)CC3)cc21	0.0	3.8	27.2	-2.9	1.2
COc1ccc([C@H]2CC(=O)C=C(c3ccc(NC(C)=O)cc3)C2)cc1OC	0.2	-2.5	.	6.0	0.4
CCOC(=O)c1ccc(NC(=S)NCc2ccccc2)cc1	0.6	-16.9	-56.0*	-0.7	21.7
SMILES	TRHR agonist	D1 PAM	D1 antag	TRHR PAM	D1 ag
COc1ccc(NC(=O)/C(C#N)=C/c2ccc(Br)o2)cc1	0.4	0.8	-0.6	0.0	5.6
Cc1cc(C)nc(SCC(=O)Nc2cccc(S(=O)(=O)N(C)C)c2)n1	-0.5	-13.6	-30.5*	21.8	7.2
Cn1nc(C(F)(F)F)c(CNC(=O)C(C)(C)CCl)c1N1CCOCC1	-0.5	3.0	0.0	9.0	-0.1
CCCCOc1ccc(C(=O)CCN2CCOCC2)cc1	-1.2	-8.0	-34.4*	0.4	9.8
CC(=O)NS(=O)(=O)c1ccc(NC(=O)c2cccc(S(=O)(=O)N3CCc4ccccc43)c2)cc1	0.0	-1.6	8.6	4.5	2.7
CCCNC(=O)c1c(NC(=O)c2ccccc2)sc2c1CCC(C(C)(C)C)C2 (stereo not drawn)	0.9	1.6	4.1	-0.8	0.1
CCOc1cc(CNc2ccc(S(N)(=O)=O)cc2)cc(Cl)c1OC	-0.5	1.8	-9.4	6.1	1.6
COc1ccc(C2c3cc(OC)c(OC)cc3CC(=O)N2c2cccc(C#N)c2)cc1 (stereo not drawn)	0.4	1.9	-6.6	-1.1	-0.4
Cc1nn(-c2c(Cl)cc(Cl)cc2Cl)c(=O)c2ccccc12	-0.7	-1.5	2.6	2.5	74.0*
Cc1ccc(NC(=S)NCCSc2ccc(Cl)cc2)cc1	1.0	-10.3	-37.2*	-6.1	22.4
CN(C)CCCN(C(=O)c1ccc2c(c1)OCCO2)c1nc2cc3c(cc2s1)OCO3	1.1	-5.0	0.8	6.4	6.0
Cc1cc(C)c2oc(-c3cccc(NC(=O)c4ccco4)c3)nc2c1	0.7	1.4	-45.6*	-9.0	2.8
O=S(=O)(c1ccccc1)c1nnn2c1nc(NC1CCCCC1)c1sccc12	-1.2	-4.7	-20.1	2.4	-0.1
COc1cccc(/C=N/NC(=O)c2ccc(-c3ccccc3)cc2)c1O	3.1	1.0	-6.3	9.5	3.6
CCOc1ccc(N2C(=O)C3C4C=CC(CC4)C3C2=O)c([N+](=O)[O-])c1 (stereo not drawn)	-0.4	-4.7	-14.4	-3.2	-0.5
Cc1ccc2onc(CC(=O)N3CCN(c4cccc(C)c4C)CC3)c2c1	0.3	-2.5	15.2	3.1	-0.3
CC(C)C(=O)N1CCN(c2ccc(NC(=O)COc3ccccc3[N+](=O)[O-])cc2)CC1	0.5	-7.2	-31.2*	-3.2	11.8
Cc1ccc(-n2nc3c(c2NC(=O)c2ccccc2Br)CS(=O)C3)cc1 (stereo not drawn)	0.1	-4.3	-42.6*	2.6	1.6
CC(C)Oc1ccc(OCCCN2CCCCCC2)cc1	0.2	-8.2	14.1	2.2	-2.2
CCC(CC)c1nn2c(=O)cc(COc3ccc(NC(=O)c4cccc(Cl)c4)cc3)nc2s1	0.9	-3.2	5.2	-4.0	2.5
CC(=O)c1ccc(NC(=O)C2CCC(CNS(=O)(=O)c3cccc4nsnc34)CC2)cc1 (stereo not drawn)	0.5	-5.5	-20.4	2.2	15.8
COc1ccc(C(CNC(=O)c2ccc(Cl)c(S(=O)(=O)N3CCCC3)c2)N2CCCC2)cc1 (stereo not drawn)	0.2	10.6	5.0	-3.8	5.9
O=C(Cc1ccc([N+](=O)[O-])cc1)OCc1ccc([N+](=O)[O-])cc1	-1.1	-11.6	-19.1	-7.7	5.0
